Common to all, as to assay: modulators of BK channel variants, profiling panel, selectivity assay, cell-based, U2OS BacMam, thallium flux, beta subunits (AID 1259406);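 note: initial slope of Thallos dye fluorescence rise after thallium is added; log ratio against the mean of 0.3% DMSO vehicle wells on the same plate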
One assay concerns F380Y/beta2Delta. The note with it: at 30 µM.
Another assay deals with F380Y/beta4. The note with it: at 30 µM.
Assay [1] concerns the target Calcium-activated potassium channel subunit alpha-1 (Homo sapiens) + Leucine-rich repeat-containing protein 26 (Homo sapiens) (UniProt Q12791+Q2I0M4). The note with it: F380Y/Slo1WT/gamma1, at 30 µM.
For a further assay, the system named is R275C. Conditions: at 30 µM.
Another assay concerns R275C/beta1. The note with it: at 30 µM.
The test system of a further assay is R275C/beta2Delta. Conditions: at 30 µM.
A further assay relates to R275C/beta4. The note with it: at 30 µM.
A further assay concerns R275C/Slo1WT/beta2. The note with it: at 30 µM.

SMILES strings stand for the structures. Values joined by “and” are separate entries in the source; they are usually repeats but may differ in a detail not shown here. Equal values may be shown once. A number with no mark means an inactive call. Active and inactive are the calls of the source.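 Rule for the calls: active = thallium flux through the channel raised or lowered by more than 3 SD from vehicle-only wells, actives on both sides; inactive = the rest.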

In PubChem BioAssay one finds log fold change Tl+ flux data, which are given here for 14 molecules.

Chain of Calcium-activated potassium channel subunit alpha-1 (Homo sapiens) + Leucine-rich repeat-containing protein 26 (Homo sapiens) (Q2I0M4 whole entry, looked up, one chain of several): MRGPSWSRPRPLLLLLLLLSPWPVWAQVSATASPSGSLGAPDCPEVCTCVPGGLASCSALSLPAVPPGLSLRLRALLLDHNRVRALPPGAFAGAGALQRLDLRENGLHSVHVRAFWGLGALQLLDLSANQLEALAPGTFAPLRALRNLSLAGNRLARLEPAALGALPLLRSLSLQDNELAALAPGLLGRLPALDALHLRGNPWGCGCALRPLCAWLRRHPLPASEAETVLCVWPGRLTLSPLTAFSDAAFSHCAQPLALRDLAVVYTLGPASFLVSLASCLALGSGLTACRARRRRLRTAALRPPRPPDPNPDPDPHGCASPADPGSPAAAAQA

Turning to `CCN1CCC[C@H]1CNC(=O)c1cc(S(N)(=O)=O)ccc1OC`, the log fold change Tl+ flux is -0.0214 in the assay with F380Y/beta2Delta; -0.00754 in the assay with F380Y/beta4; 0.0207 in assay [1]; -0.000435 with R275C; -0.0215 in the assay on R275C/beta1; -0.02 in the assay on R275C/beta2Delta. Also, the log fold change Tl+ flux in the assay on R275C/beta4 is 0.0473; in the assay on R275C/Slo1WT/beta2, -0.0273.
In the case of `Cc1nccn1CC1CCc2c(c3ccccc3n2C)C1=O` (configuration not stated), the log fold change Tl+ flux in the assay with F380Y/beta2Delta is -0.00534 and 0.0144; in the assay on F380Y/beta4, 0.0398 and -0.017; in assay [1] it was -0.0199 and 0.0181; in the assay with R275C, -0.0259 and 0.0252; with R275C/beta1, -0.00728 and 0.00537; in the assay on R275C/beta2Delta, -0.00652 and 0.0192. Also, the log fold change Tl+ flux is -0.00238 and 0.0058 in the assay on R275C/beta4; 0.0288 and 0.00389 in the assay on R275C/Slo1WT/beta2.
In the case of `COC1=C(OC)C(=O)C(CCCCCCCCCCO)=C(C)C1=O`, the log fold change Tl+ flux in the assay on F380Y/beta2Delta was -0.557 (active); in the assay with F380Y/beta4, -0.388 (active); in assay [1], -0.413 (active); with R275C, -0.199 (active); in the assay with R275C/beta1, -0.0599; in the assay on R275C/beta2Delta, -0.151 (active). The log fold change Tl+ flux is -0.0932 (active) in the assay on R275C/beta4 and -0.0534 in the assay on R275C/Slo1WT/beta2.
On to `CCOc1cc(N)c(Cl)cc1C(=O)NCC1CN(Cc2ccc(F)cc2)CCO1` (configuration not stated), for which the log fold change Tl+ flux with F380Y/beta2Delta was 0.0207; with F380Y/beta4 it was -0.0442; in assay [1], 0.0207; in the assay with R275C, -0.0128; with R275C/beta1, 0.0447; with R275C/beta2Delta it was 0.108 (active). In addition, the log fold change Tl+ flux in the assay with R275C/beta4 is 0.0132; in the assay with R275C/Slo1WT/beta2 it was 0.00286.
For `COC(=O)CCc1ccc(OCC(O)CNC(C)C)cc1` (configuration not stated), the log fold change Tl+ flux in the assay with F380Y/beta2Delta was 0.0184; in the assay on F380Y/beta4, -0.0155; in assay [1], -0.00535; in the assay on R275C, -0.0168; in the assay on R275C/beta1, 0.0198; in the assay with R275C/beta2Delta, 0.0115. The results for the log fold change Tl+ flux in the assay with R275C/beta4 and with R275C/Slo1WT/beta2 were 0.0115 and 0.0231, respectively.
On to `CCOC(=O)c1ncn2c1CN(C)C(=O)c1cc(F)ccc1-2`, for which the log fold change Tl+ flux was -0.0461 in the assay with F380Y/beta2Delta; -0.0546 with F380Y/beta4; -0.0345 in assay [1]; 0.00689 with R275C; 0.00279 with R275C/beta1; 0.0168 in the assay on R275C/beta2Delta. Besides, the log fold change Tl+ flux is 0.000313 in the assay with R275C/beta4 and 0.022 with R275C/Slo1WT/beta2.
With `CN1CCC(=C2c3ccccc3CC(=O)c3sccc32)CC1`, the log fold change Tl+ flux with F380Y/beta2Delta was 0.00285; in the assay with F380Y/beta4, 0.0281; in assay [1], 0.0191; in the assay on R275C, -0.082; with R275C/beta1 it was 0.0422; in the assay on R275C/beta2Delta it was 0.0873. For the same molecule, the log fold change Tl+ flux in the assay with R275C/beta4 was 0.0237; in the assay with R275C/Slo1WT/beta2 it was 0.0313.
In the case of `CC(C)(C)NC(=O)[C@@H]1CN(Cc2cccnc2)CCN1C[C@@H](O)C[C@@H](Cc1ccccc1)C(=O)N[C@H]1c2ccccc2C[C@H]1O`, the log fold change Tl+ flux with F380Y/beta2Delta is -0.0728; in the assay with F380Y/beta4, -0.0768; in assay [1], 0.0169; with R275C it was -0.0278; in the assay on R275C/beta1 it was -0.00667; in the assay on R275C/beta2Delta, -0.0261. Besides, the log fold change Tl+ flux with R275C/beta4 is 0.0581; in the assay on R275C/Slo1WT/beta2 it was 0.101 (active).
With `O=C(O)CCNC(=O)c1ccc(N=Nc2ccc(O)c(C(=O)O)c2)cc1`, the log fold change Tl+ flux is -0.00246 with F380Y/beta2Delta; 0.0201 in the assay with F380Y/beta4; 0 in assay [1]; -0.0367 with R275C; 0.0608 in the assay on R275C/beta1; 0.0174 with R275C/beta2Delta. The log fold change Tl+ flux in the assay on R275C/beta4 is 0.00146; in the assay on R275C/Slo1WT/beta2 it was 0.0188.
For `CC[N+](C)(CC)CCOC(=O)C(O)(c1ccccc1)C1CCCCC1` (configuration not stated), the log fold change Tl+ flux with F380Y/beta2Delta is -0.0141; in the assay with F380Y/beta4, -0.0257; in assay [1], 0.0349; in the assay with R275C, -0.0159; with R275C/beta1, -0.00643; with R275C/beta2Delta it was 0.0312. Further, the log fold change Tl+ flux with R275C/beta4 was 0.0157; with R275C/Slo1WT/beta2, 0.0812 (active).
As to `O=C(O)/C=C/c1ccc(Cn2ccnc2)cc1`, the log fold change Tl+ flux is -0.0133 with F380Y/beta2Delta; 0.00948 in the assay on F380Y/beta4; -0.0199 in assay [1]; 0.0013 in the assay with R275C; 0.0161 in the assay with R275C/beta1; 0.00561 in the assay on R275C/beta2Delta. Besides, the log fold change Tl+ flux in the assay with R275C/beta4 is -0.0096; in the assay with R275C/Slo1WT/beta2, 0.0187.
With `CN1CCN(c2c(F)cc3c(=O)c(C(=O)O)cn4c3c2SCC4)CC1`, the log fold change Tl+ flux was 0.0235 in the assay with F380Y/beta2Delta; -0.00383 in the assay on F380Y/beta4; 0.0303 in assay [1]; -0.068 in the assay on R275C; 0.019 in the assay with R275C/beta1; 0.0239 in the assay with R275C/beta2Delta. For the same molecule, the results for the log fold change Tl+ flux in the assay on R275C/beta4 and in the assay on R275C/Slo1WT/beta2 were 0.00729 and -0.0231, respectively.
With `COCc1c(C(C)C)nc(C(C)C)c(/C=C/[C@@H](O)C[C@@H](O)CC(=O)O)c1-c1ccc(F)cc1`, the log fold change Tl+ flux in the assay on F380Y/beta2Delta was 0.143 (active); with F380Y/beta4, 0.268 (active); in assay [1], 0.103 (active); with R275C, 0.0107; in the assay on R275C/beta1, 0.391 (active); in the assay with R275C/beta2Delta, 0.192 (active). Also, the log fold change Tl+ flux in the assay on R275C/beta4 was 0.207 (active); with R275C/Slo1WT/beta2, 0.0728.
In the case of `C[C@]12C[C@H](O)[C@H]3[C@@H](CCC4=CC(=O)CC[C@@]43C)[C@@H]1CC[C@@H]2C(=O)CO`, the log fold change Tl+ flux is -0.00742 in the assay with F380Y/beta2Delta; 0.0166 in the assay with F380Y/beta4; 0.0373 in assay [1]; -0.04 in the assay with R275C; 0.00127 with R275C/beta1; 0.0285 with R275C/beta2Delta. The log fold change Tl+ flux with R275C/beta4 was 0.0631; in the assay with R275C/Slo1WT/beta2, 0.00421.
